# Reference: the supplement of paper PMC10849652
# The full data set covers some 8,800 targets. This sample favours those with a hit. About 0.5% of all pairs of compound and target were hits. Values without a mark were called inactive.
# Columns and labels:
# Experiment in all cases: log2 fold change, soluble protein after heating vs DMSO (PISA); higher = thermal stabilisation; K562 lysate, 10 uM; active = over 0.2 and 3.5 SD of the protein, either way, in both replicates (recomputed)
# [1] = compound: C1=CC=C(C=C1)[C@H](COC2=CC3=C(C=C2)NC(=O)N3)NC(=O)C4=CC=CN(C4=O)CC5=CC(=C(C=C5)F)F
# Procedure, shortened: (§1)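 The values are log-two fold changes in thermal stability compared with solvent controls and come from duplicates. They were obtained by TMTpro 16plex LC-MS/MS, with channel sums equalised, on the supernatant after 21,000xg for 90 min. That supernatant came from crude K562 extract at 1 mg/mL protein treated with 10 μM compound for 30 min, heated for 3 min across 48°C-58°C, pooled and brought to 0.5% NP-40 at 4°C.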
# [2] = compound: CC1=C(SC2=C1C(=N[C@H](C3=NN=C(N32)C)CC(=O)N)C4=CC=C(C=C4)Cl)C
# Procedure, shortened: as §1
# [3] = compound: c1ccc([C@@H]2C[C@H]2NC2CCNCC2)cc1
# Procedure, shortened: as §1
# [4] = compound: Cc1sc2c(c1C)C(c1ccc(Cl)cc1)=N[C@@H](CC(=O)OC(C)(C)C)c1nnc(C)n1-2
# Procedure, shortened: as §1
# [5] = compound: CC1=C2C(=CC=C1)N=C(N(C2=O)C3=CC=CC=C3C)CN4C=NC5=C(N=CN=C54)N
# Procedure, shortened: as §1
# Chain of UniProt Q9H6P5 (Q9H6P5 whole entry, looked up): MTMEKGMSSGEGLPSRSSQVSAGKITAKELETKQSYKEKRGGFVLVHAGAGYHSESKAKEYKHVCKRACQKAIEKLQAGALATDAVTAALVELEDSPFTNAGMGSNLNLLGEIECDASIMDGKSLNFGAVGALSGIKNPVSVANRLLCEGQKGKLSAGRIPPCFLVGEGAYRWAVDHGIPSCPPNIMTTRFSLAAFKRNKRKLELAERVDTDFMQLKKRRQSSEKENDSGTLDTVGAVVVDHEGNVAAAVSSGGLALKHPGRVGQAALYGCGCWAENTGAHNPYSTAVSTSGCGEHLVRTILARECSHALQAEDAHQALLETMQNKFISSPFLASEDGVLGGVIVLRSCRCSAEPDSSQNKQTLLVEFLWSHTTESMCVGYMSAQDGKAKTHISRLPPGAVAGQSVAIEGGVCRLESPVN
# Chain of UniProt O43399 (O43399 whole entry, looked up): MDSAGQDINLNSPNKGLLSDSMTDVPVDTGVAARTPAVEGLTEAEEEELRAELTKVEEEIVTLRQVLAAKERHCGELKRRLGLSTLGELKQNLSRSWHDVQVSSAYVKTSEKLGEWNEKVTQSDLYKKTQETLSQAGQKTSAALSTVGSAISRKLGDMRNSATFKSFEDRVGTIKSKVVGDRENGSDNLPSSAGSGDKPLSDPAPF
# Chain of UniProt Q6N022 (Q6N022 whole entry, looked up): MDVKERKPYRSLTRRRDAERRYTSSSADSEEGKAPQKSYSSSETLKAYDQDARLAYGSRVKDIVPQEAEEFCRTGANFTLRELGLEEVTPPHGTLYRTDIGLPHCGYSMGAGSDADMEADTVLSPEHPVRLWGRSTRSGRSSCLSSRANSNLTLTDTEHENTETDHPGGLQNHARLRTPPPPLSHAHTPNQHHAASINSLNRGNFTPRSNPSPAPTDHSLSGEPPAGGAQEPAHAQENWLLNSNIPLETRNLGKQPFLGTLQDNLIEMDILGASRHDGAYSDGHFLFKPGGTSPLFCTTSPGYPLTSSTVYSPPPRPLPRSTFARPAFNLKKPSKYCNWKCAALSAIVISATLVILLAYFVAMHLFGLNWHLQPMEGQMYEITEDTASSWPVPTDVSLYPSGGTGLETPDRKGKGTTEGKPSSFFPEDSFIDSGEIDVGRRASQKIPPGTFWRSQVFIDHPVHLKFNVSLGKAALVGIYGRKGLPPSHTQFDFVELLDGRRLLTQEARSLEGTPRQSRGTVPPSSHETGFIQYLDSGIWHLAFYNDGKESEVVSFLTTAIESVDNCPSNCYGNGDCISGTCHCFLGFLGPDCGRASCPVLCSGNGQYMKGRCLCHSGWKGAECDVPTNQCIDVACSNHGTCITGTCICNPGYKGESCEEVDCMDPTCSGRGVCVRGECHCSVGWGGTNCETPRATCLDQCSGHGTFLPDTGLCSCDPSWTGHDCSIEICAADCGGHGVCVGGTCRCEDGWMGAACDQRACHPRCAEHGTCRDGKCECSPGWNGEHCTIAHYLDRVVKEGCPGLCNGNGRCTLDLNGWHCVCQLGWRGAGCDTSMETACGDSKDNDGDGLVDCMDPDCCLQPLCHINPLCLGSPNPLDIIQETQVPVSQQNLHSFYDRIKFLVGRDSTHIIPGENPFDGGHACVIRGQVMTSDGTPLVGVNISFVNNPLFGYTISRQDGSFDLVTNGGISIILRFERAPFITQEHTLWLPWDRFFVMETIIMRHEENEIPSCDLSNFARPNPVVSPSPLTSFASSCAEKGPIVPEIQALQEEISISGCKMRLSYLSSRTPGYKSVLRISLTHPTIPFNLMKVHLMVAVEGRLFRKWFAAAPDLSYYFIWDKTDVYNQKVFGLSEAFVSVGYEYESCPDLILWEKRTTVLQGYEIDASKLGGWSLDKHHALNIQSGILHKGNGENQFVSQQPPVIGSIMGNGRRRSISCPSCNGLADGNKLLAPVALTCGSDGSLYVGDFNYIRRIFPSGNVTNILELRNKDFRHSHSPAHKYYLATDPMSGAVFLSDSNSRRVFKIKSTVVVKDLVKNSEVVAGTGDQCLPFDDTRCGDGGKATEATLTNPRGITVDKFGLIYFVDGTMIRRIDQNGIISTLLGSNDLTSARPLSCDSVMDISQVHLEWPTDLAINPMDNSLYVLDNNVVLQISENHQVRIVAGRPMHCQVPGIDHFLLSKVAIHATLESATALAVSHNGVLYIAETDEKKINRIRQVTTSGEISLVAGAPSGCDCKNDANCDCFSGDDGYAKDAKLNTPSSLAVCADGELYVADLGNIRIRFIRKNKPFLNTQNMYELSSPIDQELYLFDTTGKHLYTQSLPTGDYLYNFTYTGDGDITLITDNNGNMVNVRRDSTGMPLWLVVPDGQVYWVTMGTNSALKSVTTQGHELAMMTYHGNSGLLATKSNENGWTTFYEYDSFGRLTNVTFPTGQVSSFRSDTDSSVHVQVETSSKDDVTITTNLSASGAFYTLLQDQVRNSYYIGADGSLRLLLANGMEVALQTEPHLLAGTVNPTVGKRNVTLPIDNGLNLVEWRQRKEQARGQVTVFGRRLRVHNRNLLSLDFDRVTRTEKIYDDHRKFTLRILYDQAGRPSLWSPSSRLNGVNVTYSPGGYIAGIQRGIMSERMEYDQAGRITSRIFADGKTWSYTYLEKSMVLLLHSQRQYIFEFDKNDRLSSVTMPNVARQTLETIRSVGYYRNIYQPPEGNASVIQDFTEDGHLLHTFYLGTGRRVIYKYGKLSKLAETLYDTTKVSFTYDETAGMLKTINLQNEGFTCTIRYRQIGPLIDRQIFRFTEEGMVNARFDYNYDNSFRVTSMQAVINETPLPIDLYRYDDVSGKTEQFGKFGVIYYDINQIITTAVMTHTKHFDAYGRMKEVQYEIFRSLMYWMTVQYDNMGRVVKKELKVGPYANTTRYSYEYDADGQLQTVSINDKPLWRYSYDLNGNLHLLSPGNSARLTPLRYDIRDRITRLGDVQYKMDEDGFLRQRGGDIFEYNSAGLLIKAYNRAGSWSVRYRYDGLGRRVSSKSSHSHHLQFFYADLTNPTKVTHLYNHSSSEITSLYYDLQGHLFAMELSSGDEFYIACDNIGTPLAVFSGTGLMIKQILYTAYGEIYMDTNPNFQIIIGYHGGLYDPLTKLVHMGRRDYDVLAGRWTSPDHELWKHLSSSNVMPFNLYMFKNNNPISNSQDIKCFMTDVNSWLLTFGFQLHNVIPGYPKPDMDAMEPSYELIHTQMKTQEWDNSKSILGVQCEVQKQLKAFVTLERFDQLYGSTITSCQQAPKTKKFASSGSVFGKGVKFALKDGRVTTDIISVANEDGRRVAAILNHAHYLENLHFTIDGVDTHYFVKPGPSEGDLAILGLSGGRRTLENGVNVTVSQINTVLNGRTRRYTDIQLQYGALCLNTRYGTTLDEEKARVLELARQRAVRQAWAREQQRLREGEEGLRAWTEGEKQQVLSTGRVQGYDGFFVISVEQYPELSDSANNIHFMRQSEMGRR
# Chain of UniProt P10646 (P10646 whole entry, looked up): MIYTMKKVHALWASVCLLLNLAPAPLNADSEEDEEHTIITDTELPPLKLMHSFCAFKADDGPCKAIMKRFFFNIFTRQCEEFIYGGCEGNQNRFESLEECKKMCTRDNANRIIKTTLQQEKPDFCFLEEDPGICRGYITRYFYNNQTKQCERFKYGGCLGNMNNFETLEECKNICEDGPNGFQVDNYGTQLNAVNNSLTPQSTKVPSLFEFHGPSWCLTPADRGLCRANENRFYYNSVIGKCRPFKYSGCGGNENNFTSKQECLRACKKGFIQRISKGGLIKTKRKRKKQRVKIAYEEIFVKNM
# Chain of UniProt Q9NPG3 (Q9NPG3 whole entry, looked up): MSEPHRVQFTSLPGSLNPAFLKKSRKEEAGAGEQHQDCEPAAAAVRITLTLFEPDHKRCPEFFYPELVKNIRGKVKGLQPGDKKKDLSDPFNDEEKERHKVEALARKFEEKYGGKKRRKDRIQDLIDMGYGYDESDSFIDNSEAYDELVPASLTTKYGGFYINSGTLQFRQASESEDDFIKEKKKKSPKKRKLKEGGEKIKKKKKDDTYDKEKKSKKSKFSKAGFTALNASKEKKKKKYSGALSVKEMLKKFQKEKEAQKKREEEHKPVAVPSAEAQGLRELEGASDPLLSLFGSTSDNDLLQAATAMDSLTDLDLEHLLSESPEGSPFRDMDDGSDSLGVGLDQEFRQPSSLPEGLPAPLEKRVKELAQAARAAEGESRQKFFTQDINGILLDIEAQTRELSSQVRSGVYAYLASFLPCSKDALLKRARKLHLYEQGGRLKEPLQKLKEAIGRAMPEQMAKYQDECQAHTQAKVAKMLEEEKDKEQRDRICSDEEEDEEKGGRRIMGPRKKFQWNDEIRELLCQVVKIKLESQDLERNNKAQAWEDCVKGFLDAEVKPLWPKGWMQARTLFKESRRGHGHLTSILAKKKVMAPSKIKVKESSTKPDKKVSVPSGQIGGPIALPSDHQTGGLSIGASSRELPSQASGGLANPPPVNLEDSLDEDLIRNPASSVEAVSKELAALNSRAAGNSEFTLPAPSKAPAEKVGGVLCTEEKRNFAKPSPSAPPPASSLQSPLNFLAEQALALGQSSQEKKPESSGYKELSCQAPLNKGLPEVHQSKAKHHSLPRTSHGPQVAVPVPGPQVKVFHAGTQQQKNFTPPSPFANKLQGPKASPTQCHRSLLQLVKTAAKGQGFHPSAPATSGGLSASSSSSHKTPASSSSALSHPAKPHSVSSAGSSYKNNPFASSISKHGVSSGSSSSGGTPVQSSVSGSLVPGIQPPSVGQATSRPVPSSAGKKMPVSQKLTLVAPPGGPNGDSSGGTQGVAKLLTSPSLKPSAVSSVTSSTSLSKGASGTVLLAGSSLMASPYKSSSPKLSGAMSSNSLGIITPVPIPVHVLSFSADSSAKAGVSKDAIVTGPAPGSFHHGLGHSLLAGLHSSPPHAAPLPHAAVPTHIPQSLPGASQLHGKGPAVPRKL
# Chain of UniProt Q9NRX6 (Q9NRX6 whole entry, looked up): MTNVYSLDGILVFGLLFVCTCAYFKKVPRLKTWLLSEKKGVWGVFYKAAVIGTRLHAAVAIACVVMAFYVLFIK
Target,log2 fold change [1],log2 fold change [2],log2 fold change [3],log2 fold change [4],log2 fold change [5]
TPD52L2 isoform 3 (UniProt O43399),-0.058,0.135,0.098,,
TGFBR1 isoform 2 (UniProt P36897),,,,-0.004,
UBAP2L (UniProt F8W726),,,,,-0.018
UBIAD1 (UniProt Q9Y5Z9),,,0.025,-0.048,-0.025
TFPI (UniProt P10646),0.053,-0.116,0.269,,-0.16
TENM4 (UniProt Q6N022),-0.057,0.174,0.137,,
TLK2 isoform 3 (UniProt Q86UE8),,,0.097,,
TM2D3 (UniProt Q9BRN9),0.023,-0.003,-0.513,,
UBR4 isoform 4 (UniProt Q5T4S7),,,,-0.284,-0.023
UBN1 (UniProt Q9NPG3),,,0.085,-0.164,0.03
TCF20 (UniProt Q9UGU0),0.022,-0.063,-0.059,-0.263,
TMEM167B (UniProt Q9NRX6),0.021,-0.032,-0.187,,0.036
TASP1 (UniProt Q9H6P5),0.027,0.205,,0.059,
